This is a sample that favours compounds with a hit; in the whole collection about 9.4% have one here.
Rab9 promoter act: qHTS Assay for Rab9 Promoter Activators; AID 485297, 2010; Potency, µM (top dose mostly 9.22 µM), for inactives: top-dose activation, negative = inhibition, hits mostly activators; Huh7 Rab9 promoter-luciferase reporter, luminescence, 24 h; actives 2.8% (n = 320,000); also: % of control where 0% means no effect; nearly all actives have a fitted effect of over 60% in size
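Cells were plated at 1500 per well in reduced-serum medium with 10% FBS and left 2 h. Compound in DMSO was then added for 24 h at 37 °C. Reporter signal was read by luminescence after 10 min with luciferase detection reagent.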
ELG1 repair inh: qHTS screen for small molecules that inhibit ELG1-dependent DNA repair in human embryonic kidney (HEK293T) cells expressing luciferase-tagged ELG1; HEK293T ELG1-luciferase reporter, luminescence, 16 h; DNA damage induced by 5-fluorouridine; Potency, µM (highest dose often 46.1 µM), for inactives: at the top dose activity change, negative = inhibition, hits mostly inhibitors; actives 2.3% (n = 330,000); also: % is scaled to controls: 0 for no effect and ±100 for the full control effect; nearly all actives have a fitted effect of over 55% in size
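Quantitative HTS, concentration-response format. 2,000 cells/well co-treated with 5-fluorouridine and compound, 16 hr in 5% CO2 at 37 °C; ONE-Glo luminescence read after 30 min.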
NPC1 promoter act: qHTS Assay for NPC1 Promoter Activators; Huh7 NPC1 promoter luciferase reporter, 24 h; Potency, µM (doses to about 9.22 µM), for the others: at the highest dose activation, most hits filed as activators; actives 2.4% (n = 320,000); AID 485313, 2010; also: % of control where 0% means no effect; nearly all actives have a fitted effect of over 60% in size
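Luminescence read-out of NPC1 promoter-driven luciferase in stably transfected Huh7 cells; compounds delivered in DMSO and left 24 h at 37C, 5% CO2, qHTS titration format.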
ELG1 genotox: qHTS screen for small molecules that induce genotoxicity in human embryonic kidney (HEK293T) cells expressing luciferase-tagged ELG1. Potency, µM (titrated, usually from 46 µM), inactives show at the highest dose activity change, positive = activation, actives largely listed as activators. HEK293T ELG1-luciferase reporter, luminescence, 16 h. actives 1.3% (n = 330,000). AID 504466, 2011; also: % of control where 0% means no effect; nearly all actives have a fitted effect of over 60% in size
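Luminescence read-out: rising ELG1-luciferase signal, reflecting elevated ELG1 protein under genetic stress, flags genotoxic compounds. Cells were treated for 16 hr at 37 °C before ONE-Glo detection.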
SMN2 splice up: qHTS Assay for Enhancers of SMN2 Splice Variant Expression; Potency, µM (doses to about 46.1 µM), without a hit: at the highest dose activity change, positive = activation, most hits filed as activators; actives 2.8% (n = 210,000); HEK293 SMN2-luciferase splicing reporter, luminescence, 30-36 h; also: % of control where 0% means no effect; nearly all actives have a fitted effect of over 55% in size
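qHTS luciferase splicing reporter: luminescence rises when SMN2 exon 7 is included in transfected HEK293 cells. Compound exposure lasted 30-36 h at 37C, with 4.5 mM final sodium butyrate as control, followed by a ONE-Glo read.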
FLuc modulator: qHTS profiling assay for firefly luciferase inhibitor/activator using purifed enzyme and Km concentrations of substrates (counterscreen for miR-21 project); Luciferin 4-monooxygenase (Photinus pyralis), P08659; purified FLuc, Km substrates, luminescence inhibition; Potency, µM (series often up to 57.5 µM), for inactives: at the top dose activity change, negative = inhibition, actives largely listed as inhibitors; actives 6.9% (n = 360,000); AID 588342, 2011;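 also: plate controls were vehicle for no effect and reference inhibitor for full effect; nearly all actives have a fitted effect of over 55% in size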
Target sequence (P08659 whole entry, looked up): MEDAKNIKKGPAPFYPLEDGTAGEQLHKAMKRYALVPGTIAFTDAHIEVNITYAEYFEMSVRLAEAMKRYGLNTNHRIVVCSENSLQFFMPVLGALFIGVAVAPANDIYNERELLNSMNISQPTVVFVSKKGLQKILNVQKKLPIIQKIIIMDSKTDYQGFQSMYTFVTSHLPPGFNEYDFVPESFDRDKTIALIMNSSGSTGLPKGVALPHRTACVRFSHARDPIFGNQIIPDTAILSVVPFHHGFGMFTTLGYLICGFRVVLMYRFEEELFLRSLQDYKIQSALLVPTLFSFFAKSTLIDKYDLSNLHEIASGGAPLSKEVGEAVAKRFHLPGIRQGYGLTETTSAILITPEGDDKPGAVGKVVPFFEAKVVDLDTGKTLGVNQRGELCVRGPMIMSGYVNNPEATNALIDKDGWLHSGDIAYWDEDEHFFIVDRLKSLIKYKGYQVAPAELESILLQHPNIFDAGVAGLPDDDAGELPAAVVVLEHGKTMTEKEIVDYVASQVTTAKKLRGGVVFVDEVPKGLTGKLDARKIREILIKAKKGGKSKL
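Biochemical qHTS of compounds, final roughly 60 µM downward over six points, against 10 nM purified firefly luciferase using Km concentrations of substrates (10 uM D-luciferin, 10 uM ATP) in Tris acetate pH 7.5 buffer; luminescence output.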
* hit, by the source's call; ? = inconclusive; . = not tested or not shown; [ ] = another dose, or the depositor's remark. Calls follow the shape of the dose curve; as a rule, active = well fitted curve in the direction sought with a large enough effect; inconclusive = small, poorly fitted or top-dose-only effect, or another doubt; inactive = no such curve, though single readings can be large; an effect the other way counts as inactive or inconclusive. Potency is read from the fitted curve at half-maximal effect.

SMILES	Rab9 promoter act	ELG1 repair inh	NPC1 promoter act	ELG1 genotox	SMN2 splice up	FLuc modulator
Cc1cc(-c2nnc3n2N=C(c2ccc(-c4ccccc4)cc2)CS3)n[nH]1	-7.4%	?	-0.7%	0.0%	.	16.9µM*
Fc1ccc(-c2nc(-c3cccs3)[nH]c2-c2ccc(F)cc2)cc1	-1.2%	?	0.8%	-5.1%	-32.7%	-4.6%
COc1ccc(C2=NN(C(=O)c3cccs3)C(O)(C(F)(F)F)C2)cc1 (centres undefined)	-3.6%	?	0.9%	-6.4%	-22.8%	?
O=C(CN1CCCc2ccccc21)N/N=C/c1ccc(O)cc1O	-18.3%	?	-12.8%	20.6µM*	-2.9%	15.1µM*
COc1cccc(/C=N/NC(=O)CNC(=O)C(c2ccccc2)c2ccccc2)c1O	-6.7%	-29.3%	-35.9%	?	.	4.78µM*
COCc1cc(=O)[nH]c(Nc2nc3ccccc3o2)n1	26.1%	?	?	?	-37.4%	?
COc1ccccc1N1CCN(/N=C\c2ccccc2)CC1	?	0.0%	?	?	.	15.1µM*
COc1ccc(-c2ccc(CCC(=O)O)o2)cc1	17.8%	?	17.7%	11.9%	.	5.36µM*
Cc1ccc2oc(-c3ccccc3)nc2c1	3.16µM*	?	1.12µM*	?	?	0.601µM*
C=Cc1ccc(Cn2c(=O)n(-c3ccc(C)cc3)c(=O)c3c2c2cc(OC)ccc2n3C)cc1	.	.	.	.	.	0.8%
CC(CSc1nc2ccccc2s1)Cn1c(N2CCCC2)nc2c1c(=O)[nH]c(=O)n2C (centres undefined)	1.9%	14.6µM*	1.4%	-5.0%	-4.6%	4.1%
CC(C1CCN(Cc2cn(C)nc2-c2cccc(Cl)c2)CC1)N1CCOCC1 (centres undefined)	-1.4%	15.2%	-5.8%	-0.6%	.	5.5%
Cc1ccccc1C(=O)Nc1nnc(SCc2cc(=O)n3ccccc3n2)s1	.	.	.	.	.	-12.8%
CC(C)(C)c1ccc(OC(=O)Nc2ccc(O)c(C(=O)O)c2)cc1	3.5%	28.1%	-0.6%	5.7%	-13.2%[9.22 µM]	1.2µM*
CCN1CCN(c2ncnc3c2cnn3-c2ccc(C)cc2)CC1	.	.	.	.	.	10.7µM*
O=C(NC(=S)NCCc1ccccc1)C1CCCCC1	-2.4%	?	-0.6%	5.6%	20.9%	?
Nc1ccc(C(=O)N/N=C\c2ccc(OC(=O)c3ccccc3Cl)cc2)cc1	2.4%	?	-2.9%	4.5%	.	?
O=C(NC(=S)Nc1ccc(N2CCOCC2)c(Cl)c1)C(c1ccccc1)c1ccccc1	3.3%	-28.6%	-1.4%	-3.2%	2.7%	9.2%
Cc1cccc(C(=O)N[C@H](C(=O)Nc2nnc(C3CC3)s2)C(C)C)c1	-0.6%	13.6%	0.0%	2.6%	-8.0%	1.7%
O=C(Nc1ccc(Cl)cc1)C1CCN(c2nc3ccccc3nc2C(F)(F)F)CC1	.	.	.	.	.	2.3%
O=C1/C(=C/c2cccc(F)c2)Oc2cc(O)ccc21	5.4%	?	18.5%	1.2%	.	10.7µM*
Cc1nc(NC(=O)c2ccccc2O)sc1C	3.16µM*	?	3.98µM*	5.8µM*	.	5.36µM*
CCOc1ccc(C(=O)Nc2ccccc2C(=O)O)cc1	1µM*	?	0.631µM*	?	8.91µM*	0.953µM*
CC(C)c1nn2c(=O)cc(COC(=O)c3cccc(NC(=O)c4cccs4)c3)nc2s1	.	.	.	.	.	1.0%
O=C(NCc1ccco1)c1cc(-c2cccs2)on1	2.82µM*	?	3.16µM*	?	?	10.7µM*
SMILES	Rab9 promoter act	ELG1 repair inh	NPC1 promoter act	ELG1 genotox	SMN2 splice up	FLuc modulator
COc1cccc(N2CCN(C(=O)c3cnn(-c4ccc(C)cc4C)c3C3CCN(C(=O)OC(C)(C)C)CC3)CC2)c1	.	.	.	.	.	4.6%
COc1ccc(Cl)cc1NC(=O)CN1CCC(n2nnc3cc(C)ccc32)CC1	2.7%	20.6µM*	0.1%	-18.5%	-58.8%	-11.7%
Cc1ccc(-n2ncc3c(N4CCCCCC4)ncnc32)cc1	.	.	.	.	.	0.12µM*
CCc1ccc(OCC(=O)Nc2ccc3c(c2)c2ccccc2n3CC)cc1	.	.	.	.	-14.3%	6.7%
COc1ccc(C(=O)NCC(c2ccc3c(c2)OCO3)N2CCN(C)CC2)cc1OC (centres undefined)	.	.	.	.	.	1.0%
COc1cc(/C=N/NC(=O)c2ccc(N(C)S(=O)(=O)c3ccccc3)cc2)cc(OC)c1OC	-11.7%	?	-0.1%	-7.0%	-8.8%	-1.8%
O=C(COC(=O)c1ccc(O)cc1O)c1ccc(Cl)cc1	-0.1%	?	12.6%	12.5%	.	16.9µM*
CN(C)CCN=Cc1c(O)n(Cc2ccc3c(c2)OCO3)c(=O)c2ccccc12	-7.5%	-0.9%	-3.8%	1.9%	9.0%	2.6%
CC1CCCC2(C1)NC(=S)c1c(sc3c1CCCC3)N2 (centres undefined)	-5.0%	?	-4.3%	29.2%	-20.7%	23.9µM*
CCCc1nnc(NC(=O)CCC(=O)N2CCN(Cc3ccc(OC)c(F)c3)CC2)s1	-5.0%	4.4%	1.5%	-2.7%	.	6.5%
COC(=O)CC1C(=O)NCCN1C(=O)CSc1nc2ccccc2o1 (centres undefined)	-7.1%	-15.8%	-4.9%	-3.2%	0.3%	4.2%
CCN(CC)c1ccc(NC(=O)c2cccc(C)c2OC)c(C)c1	?	?	1.12µM*	?	?	10.7µM*
COc1ccc(/C=C/c2ccccc2)cc1[C@H]1[C@@H]2C=CCC[C@@]2(C)C(=O)N1Cc1ccccc1	-0.2%	0.0%	0.1%	-1.0%	.	13.5µM*
O=C(N/N=C/C(Br)=C/c1ccccc1)c1cccs1	0.891µM*	?	2.24µM*	?	.	1.51µM*
Fc1cccc(Cl)c1/C=C/c1cnc2ccccc2n1	3.98µM*	?	?	0.517µM*	.	0.135µM*
CCOc1ccc(-c2c(C)nn3c(-c4ccccc4)c(C(=O)NCCOC)cnc23)cc1OCC	.	.	.	.	.	-1.9%
C=CCOC(=O)N[C@H](/C(C(=O)OC)=C(\C)NCc1ccccc1)c1ccc(C)cc1	.	.	.	.	9.3%	.
Cc1nn(-c2ccccc2)c(N)c1N=Nc1cccnc1	?	?	?	18.3µM*	12.6µM*	13.5µM*
Cc1cccc(OCc2cc(=O)n3c(-c4ccccc4)csc3n2)c1C	.	.	.	.	2.0%	-1.8%
COc1ccc(Oc2ncc3nc(CCc4ccccc4)c(=O)n(C4CC4)c3n2)cc1	.	.	.	.	-18.8%	.
O=C(O)c1ccccc1NC(=O)c1ccccc1Nc1ccccc1	-2.6%	-3.6%	4.7%	-6.6%	.	16.9µM*
COc1cccc2sc(NN)nc12	2.2%	-0.5%	15.6%	-0.1%	5.3%	?

Assay outcomes (PubChem)
